# Measured values taken from the supplement of paper PMC4466140.
# What was measured:
# Assay in all cases: SPOT peptide array binding signal intensity (averaged, normalized) (arbitrary units (background-subtracted, floor 0; scale differs between SH3 domains)); higher = stronger binding of the SH3 domain to the peptide
# AgAbp1 = target: AgAbp1
# Description: (§1)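 GST-tagged SH3 domains from S. cerevisiae (Sc), A. gossypii (Ag), C. albicans (Ca) and S. pombe (Sp) were incubated at 10 ug/ml overnight at 4 C on cellulose SPOT membranes carrying 292 synthetic 15-mer peptides mined from the S. cerevisiae proteome (cysteines replaced by serines). Binding was detected with anti-GST antibody, HRP secondary and chemiluminescence, quantified with Genespotter, and reported as normalized spot intensities averaged over biological replicates.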
# AgBbc1 = target: AgBbc1
# Description: as §1
# AgBem1-D1 = target: AgBem1-D1
# Description: as §1
# AgBzz1-D1 = target: AgBzz1-D1
# Description: as §1
# AgBzz1-D2 = target: AgBzz1-D2
# Description: as §1
# AgCyk3 = target: AgCyk3
# Description: as §1
# AgFus1 = target: AgFus1
# Description: as §1
# AgHof1 = target: AgHof1
# Description: as §1
# AgHse1 = target: AgHse1
# Description: as §1
# AgLsb1 = target: AgLsb1
# Description: as §1
# AgLsb4 = target: AgLsb4
# Description: as §1
# AgMyo5 = target: AgMyo5
# Description: as §1
# AgNbp2 = target: AgNbp2
# Description: as §1
# AgRvs167 = target: AgRvs167
# Description: as §1
# AgSho1 = target: AgSho1
# Description: as §1
# AgSla1-D1-D2 = target: AgSla1-D1-D2
# Description: as §1
# AgSla1-D3 = target: AgSla1-D3
# Description: as §1
# CaAbp1-D1 = target: CaAbp1-D1
# Description: as §1
# CaAbp1-D2 = target: CaAbp1-D2
# Description: as §1
# CaBbc1 = target: CaBbc1
# Description: as §1
# CaBem1-D1 = target: CaBem1-D1
# Description: as §1
# CaBzz1-D1 = target: CaBzz1-D1
# Description: as §1
# CaBzz1-D2 = target: CaBzz1-D2
# Description: as §1
# CaCyk3 = target: CaCyk3
# Description: as §1
# CaFus1 = target: CaFus1
# Description: as §1
# CaHof1 = target: CaHof1
# Description: as §1
# CaHse1 = target: CaHse1
# Description: as §1
# CaLsb1 = target: CaLsb1
# Description: as §1
# CaLsb4 = target: CaLsb4
# Description: as §1
# CaMyo5 = target: CaMyo5
# Description: as §1
# CaNbp2 = target: CaNbp2
# Description: as §1
# CaRvs167 = target: CaRvs167
# Description: as §1
# CaRvs167-3 = target: CaRvs167-3
# Description: as §1
# CaSho1 = target: CaSho1
# Description: as §1
# CaSla1-D1-D2 = target: CaSla1-D1-D2
# Description: as §1
# CaSla1-D3 = target: CaSla1-D3
# Description: as §1
# ScAbp1 = target: ScAbp1
# Description: as §1
# ScBbc1 = target: ScBbc1
# Description: as §1
# ScBem1-D1 = target: ScBem1-D1
# Description: as §1
# ScBzz1-D1 = target: ScBzz1-D1
# Description: as §1
# ScBzz1-D2 = target: ScBzz1-D2
# Description: as §1
# ScCyk3 = target: ScCyk3
# Description: as §1
# ScFus1 = target: ScFus1
# Description: as §1
# ScHof1 = target: ScHof1
# Description: as §1
# ScHse1 = target: ScHse1
# Description: as §1
# ScLsb1 = target: ScLsb1
# Description: as §1
# ScLsb2 = target: ScLsb2
# Description: as §1
# ScLsb3 = target: ScLsb3
# Description: as §1
# ScLsb4 = target: ScLsb4
# Description: as §1
# ScMyo3 = target: ScMyo3
# Description: as §1
# ScMyo5 = target: ScMyo5
# Description: as §1
# ScNbp2 = target: ScNbp2
# Description: as §1
# ScPex13 = target: ScPex13
# Description: as §1
# ScRvs167 = target: ScRvs167
# Description: as §1
# ScSho1 = target: ScSho1
# Description: as §1
# ScSla1-D1-D2 = target: ScSla1-D1-D2
# Description: as §1
# ScSla1-D3 = target: ScSla1-D3
# Description: as §1
# SpAbp1-D1 = target: SpAbp1-D1
# Description: as §1
# SpBbc1 = target: SpBbc1
# Description: as §1
# SpBzz1-D1 = target: SpBzz1-D1
# Description: as §1
# SpBzz1-D2 = target: SpBzz1-D2
# Description: as §1
# SpCyk3 = target: SpCyk3
# Description: as §1
# SpHof1 = target: SpHof1
# Description: as §1
# SpHof1-2 = target: SpHof1-2
# Description: as §1
# SpHof1-3 = target: SpHof1-3
# Description: as §1
# SpHse1 = target: SpHse1
# Description: as §1
# SpLsb1 = target: SpLsb1
# Description: as §1
# SpLsb4 = target: SpLsb4
# Description: as §1
# SpMyo1 = target: SpMyo1
# Description: as §1
# SpNbp2 = target: SpNbp2
# Description: as §1
# SpPex13 = target: SpPex13
# Description: as §1
# SpRvs167 = target: SpRvs167
# Description: as §1
# SpSla1-D1-D2 = target: SpSla1-D1-D2
# Description: as §1
# SpSla1-D3 = target: SpSla1-D3
# Description: as §1
binder,measurement,setting,value
RPPRPPPKPLHLRTE,SPOT peptide array binding signal intensity,AgAbp1,1720
same,SPOT peptide array binding signal intensity,AgBbc1,559
same,SPOT peptide array binding signal intensity,AgBem1-D1,113
same,SPOT peptide array binding signal intensity,AgBzz1-D1,270
same,SPOT peptide array binding signal intensity,AgBzz1-D2,69
same,SPOT peptide array binding signal intensity,AgCyk3,≤ 0
same,SPOT peptide array binding signal intensity,AgFus1,5.5
same,SPOT peptide array binding signal intensity,AgHof1,50
same,SPOT peptide array binding signal intensity,AgHse1,178
same,SPOT peptide array binding signal intensity,AgLsb1,27
same,SPOT peptide array binding signal intensity,AgLsb4,52
same,SPOT peptide array binding signal intensity,AgMyo5,8.25
same,SPOT peptide array binding signal intensity,AgNbp2,1310
same,SPOT peptide array binding signal intensity,AgRvs167,12.3
same,SPOT peptide array binding signal intensity,AgSho1,836
same,SPOT peptide array binding signal intensity,AgSla1-D1-D2,28
same,SPOT peptide array binding signal intensity,AgSla1-D3,14
same,SPOT peptide array binding signal intensity,CaAbp1-D1,913
same,SPOT peptide array binding signal intensity,CaAbp1-D2,4480
same,SPOT peptide array binding signal intensity,CaBbc1,626
same,SPOT peptide array binding signal intensity,CaBem1-D1,314
same,SPOT peptide array binding signal intensity,CaBzz1-D1,1940
same,SPOT peptide array binding signal intensity,CaBzz1-D2,405
same,SPOT peptide array binding signal intensity,CaCyk3,29
same,SPOT peptide array binding signal intensity,CaFus1,61.5
same,SPOT peptide array binding signal intensity,CaHof1,1
same,SPOT peptide array binding signal intensity,CaHse1,1310
same,SPOT peptide array binding signal intensity,CaLsb1,0.5
same,SPOT peptide array binding signal intensity,CaLsb4,1080
same,SPOT peptide array binding signal intensity,CaMyo5,2
same,SPOT peptide array binding signal intensity,CaNbp2,567
same,SPOT peptide array binding signal intensity,CaRvs167,67
same,SPOT peptide array binding signal intensity,CaRvs167-3,4.75
same,SPOT peptide array binding signal intensity,CaSho1,148
same,SPOT peptide array binding signal intensity,CaSla1-D1-D2,1990
same,SPOT peptide array binding signal intensity,CaSla1-D3,97.5
same,SPOT peptide array binding signal intensity,ScAbp1,3670
same,SPOT peptide array binding signal intensity,ScBbc1,57.5
same,SPOT peptide array binding signal intensity,ScBem1-D1,4
same,SPOT peptide array binding signal intensity,ScBzz1-D1,49
same,SPOT peptide array binding signal intensity,ScBzz1-D2,26
same,SPOT peptide array binding signal intensity,ScCyk3,1
same,SPOT peptide array binding signal intensity,ScFus1,8
same,SPOT peptide array binding signal intensity,ScHof1,0.5
same,SPOT peptide array binding signal intensity,ScHse1,131
same,SPOT peptide array binding signal intensity,ScLsb1,90
same,SPOT peptide array binding signal intensity,ScLsb2,8
same,SPOT peptide array binding signal intensity,ScLsb3,2810
same,SPOT peptide array binding signal intensity,ScLsb4,58
same,SPOT peptide array binding signal intensity,ScMyo3,72.8
same,SPOT peptide array binding signal intensity,ScMyo5,163
same,SPOT peptide array binding signal intensity,ScNbp2,1770
same,SPOT peptide array binding signal intensity,ScPex13,1500
same,SPOT peptide array binding signal intensity,ScRvs167,375
same,SPOT peptide array binding signal intensity,ScSho1,1530
same,SPOT peptide array binding signal intensity,ScSla1-D1-D2,2390
same,SPOT peptide array binding signal intensity,ScSla1-D3,4.5
same,SPOT peptide array binding signal intensity,SpAbp1-D1,2570
same,SPOT peptide array binding signal intensity,SpBbc1,6
same,SPOT peptide array binding signal intensity,SpBzz1-D1,1060
same,SPOT peptide array binding signal intensity,SpBzz1-D2,43
same,SPOT peptide array binding signal intensity,SpCyk3,≤ 0
same,SPOT peptide array binding signal intensity,SpHof1,65
same,SPOT peptide array binding signal intensity,SpHof1-2,15.5
same,SPOT peptide array binding signal intensity,SpHof1-3,237
same,SPOT peptide array binding signal intensity,SpHse1,216
same,SPOT peptide array binding signal intensity,SpLsb1,582
same,SPOT peptide array binding signal intensity,SpLsb4,1950
same,SPOT peptide array binding signal intensity,SpMyo1,318
same,SPOT peptide array binding signal intensity,SpNbp2,22
same,SPOT peptide array binding signal intensity,SpPex13,17
same,SPOT peptide array binding signal intensity,SpRvs167,865
same,SPOT peptide array binding signal intensity,SpSla1-D1-D2,13.5
same,SPOT peptide array binding signal intensity,SpSla1-D3,4
NILKRRPLKLEAPSK,SPOT peptide array binding signal intensity,SpBzz1-D2,≤ 0
same,SPOT peptide array binding signal intensity,SpCyk3,≤ 0
same,SPOT peptide array binding signal intensity,SpHof1,48.8
same,SPOT peptide array binding signal intensity,SpHof1-2,≤ 0
same,SPOT peptide array binding signal intensity,SpHof1-3,699
same,SPOT peptide array binding signal intensity,SpHse1,1400
same,SPOT peptide array binding signal intensity,SpLsb1,1
same,SPOT peptide array binding signal intensity,SpLsb4,3.5
same,SPOT peptide array binding signal intensity,SpMyo1,≤ 0
same,SPOT peptide array binding signal intensity,SpNbp2,58
same,SPOT peptide array binding signal intensity,SpPex13,≤ 0
same,SPOT peptide array binding signal intensity,SpRvs167,1.33
same,SPOT peptide array binding signal intensity,SpSla1-D1-D2,2
same,SPOT peptide array binding signal intensity,SpSla1-D3,≤ 0
